# Assay outcomes (PubChem)
# aSyn 5UTR act: Activators working through SNCA 5'UTR binding (MLPCN); hit rate 7.1% among 300,000; activity score, % (tested at 7.5 µM), hits read low; alpha-synuclein 5'UTR reporter, activators screen; in the data active = activity score below about -60%
# * = called active by the depositor. A selection follows.
SMILES,aSyn 5UTR act
COc1cnc(-c2ccccn2)nc1N(C)c1ccccc1,89
O=C(Nc1ccc(F)cc1F)N1CCCCCC1,-86*
CCN1CCN(c2ccc(NC(=O)c3ccc([N+](=O)[O-])o3)cc2Cl)CC1,126
COc1ccc(C2=NC(c3ccccc3)CO2)cc1 (configuration not stated),-118*
CCOc1cc(CNc2ccc3c(c2)OCCO3)cc(Br)c1OCC,97
O=C1SC(SC(=Nc2ccccc2)Nc2ccccc2)C(=O)N1c1ccccc1 (configuration not stated),-132*
Cc1nnc(NC(=O)c2cc3ccccc3o2)s1,-82*
Clc1ccccc1OCCn1nnc2ccccc21,-169*
O=C(Nc1ccc(Cl)cc1)Nc1ccccc1Sc1ncc([N+](=O)[O-])s1,-90*
Cc1ccc(-c2cc(C(=O)N3CCN(c4ccccc4O)CC3)c3ccccc3n2)o1,-81*
Cc1[nH]c2ccccc2c1C(=O)CSc1ccccc1,-86*
CC(=O)Nc1sc(N/N=C\c2ccc(O)cc2)nc1-c1cccs1,-100*
O=C(CCCCN1CCCCC1)c1ccc2c(c1)Cc1ccccc1-2,-65*
CCCc1ccc2oc(C(=O)NCc3nnc(C)o3)c(C)c2c1,-128*
Clc1ccc(COn2ccnc2)cc1Cl,-104*
COc1ccc(NC(=O)CSC2CCCCC2)cc1,-158*
C1CCC(c2nn3c(-c4n[nH]c5c4CCC5)nnc3s2)CC1,56
O=C(O)C(C(=O)/C=C/c1ccco1)=C1SCCS1,-69*
Cc1ccccc1-n1c(C)cc(/C=C(\C#N)C(=O)NCC2CCCO2)c1C (configuration not stated),-94*
Oc1oc(-c2ccccc2)nc1/C=N/c1nccs1,-86*
Nc1cc(-c2ccccc2)ccc1O,-118*
Cc1cc(/C=C2/NC(=O)N(c3ccccc3)C2=O)c(C)n1-c1cccnc1,-149*
COc1ccc(C2C(C(=O)Nc3cccc(C)n3)CCC(=O)N2c2ccc(OC)cc2)cc1 (configuration not stated),73
C/C(=N\Nc1nc(-c2ccc(C)cc2C)cs1)c1cc2ccccc2oc1=O,-72*
O=c1c2cc(N3CCOCC3)ccc2[nH]c(=S)n1Cc1ccc(Cl)cc1,-121*
SMILES,aSyn 5UTR act
O=C(Nc1ccccc1)OC1CC2CC1C1CCCC21 (configuration not stated),-141*
CC1CCCCN1C(=O)COC(=O)c1n[nH]c2ccccc12 (configuration not stated),-73*
COc1ccc(-c2nc3ccccn3c2C=O)cc1,-110*
CCCN1C(=O)c2cc(C(=O)NC3CCCCCC3)ccc2C1O (configuration not stated),-81*
COc1ccc(-c2cc3nc4c(c(=O)n3[nH]2)CCC4)cc1,-158*
Brc1ccc(C2=NC(Cc3ccccc3)CO2)cc1 (configuration not stated),-176*
O=C(c1ccco1)N1CCn2c1nc1ccccc12,-124*
O=c1c2ccccc2sc2ccc(NCCCN3CCOCC3)cc12,-158*
CC(C)(C)c1ccc(OCC(=O)Nc2ccc(-c3nc4cccnc4o3)cc2)cc1,-135*
C=CCNC(=O)c1ccc(OC2CCN(S(=O)(=O)N(C)C)CC2)cc1,-162*
Cc1csc(-c2coc3cc(O)cc(C)c3c2=O)n1,-207*
O=C(CNC(=O)c1ccccc1C(=O)O)c1ccccc1,-127*
COc1ccc(N/C=C\C(=O)c2ccc(Br)cc2)cc1OC,-108*
CCOc1cc(/C=C(/C#N)C(=O)Nc2ccc(O)cc2)cc(Br)c1O,84
CCC(=O)C1CCCN(C(=O)c2ccc3nc(-c4cccc(OC)c4)oc3c2)C1 (configuration not stated),-85*
CC1CCCCN1S(=O)(=O)c1ccc(C(=O)Nc2sccc2C(N)=O)cc1 (configuration not stated),-106*
COc1cccc(C(=O)Nc2cc3c(cc2Cl)OCCCO3)c1,-130*
O=C(NCc1cccnc1)/C(=C\c1ccc(-c2ccc(Br)cc2)o1)S(=O)(=O)c1ccccc1,-138*
COc1ccc(CCNC(=O)C2CC(c3ccc([N+](=O)[O-])cc3)=NO2)cc1 (configuration not stated),-69*
CCn1nc(C)c(C(=O)Nc2cc(Oc3cc(C)cc(C)c3)cc([N+](=O)[O-])c2)c1C,50
Cn1c(CNc2ccc(Br)cc2)nc2ccccc21,-172*
COc1ccccc1Nc1ncnc2c1c(C)c(C)n2CCO,-103*
Cc1ccn2c(CN3CCOCC3)c(-c3ccccc3)nc2c1,-126*
Cc1cc2sc3ccccc3c(=O)c2c(C)c1O,-96*
O=C(CSc1n[nH]c(-c2ccccc2O)n1)N1CCOCC1,-70*
SMILES,aSyn 5UTR act
CCOc1ccc(-c2ccc(SC)nn2)cc1,76
Cc1ccccc1OCC(O)Cn1c(=N)n(Cc2ccccc2)c2ccccc21 (configuration not stated),113
CCOC(=O)COc1cccc2c(=O)n(CC(=O)NCCc3ccccc3)ccc12,-73*
Cn1c(C(=O)NCc2ccccn2)cc2c(=O)n3ccccc3nc21,-89*
COC(=O)c1ccc(NC(=O)c2ccc(OC(C)=O)c(OC)c2)cc1,-148*
COc1ccccc1OCc1cc(C(=O)N2CCCC(OCc3cccnc3)C2)no1 (configuration not stated),-134*
CC(=O)Nc1ccc(-c2csc(N/N=C(/C)c3ccccc3)n2)cc1,-102*
C[C@@H]1CN(C(=O)c2cc(COc3cccc(C(F)(F)F)c3)on2)C[C@H](C)O1,-138*
COc1ccc(-c2csc(N3CCSCC3)n2)cc1,-225*
Cc1cc(C)nc(SCC2COc3ccccc3O2)n1 (configuration not stated),-71*
CCN(CC)S(=O)(=O)c1cc(C(=O)Nc2cc(C)[nH]n2)ccc1Cl,-161*
CCN(CC)c1ccc2c(c1)OC(N)=C(C#N)C2c1cccnc1 (configuration not stated),75
CC(C)(C)C(=O)NC(=S)Nc1sc2c(c1C(N)=O)CCC2,-88*
COc1cccc2sc3ccc(C#Cc4ccc(N)cc4)cc3c(=O)c12,-111*
Cc1csc(NC(=O)c2ccc3c(=O)n4c(nc3c2)CCCCC4)n1,-139*
Cc1ccc2c(CN3CCC(C)CC3)cc(=O)oc2c1C,-126*
COc1ccc2[nH]cc(C(=O)NCCc3ccccc3)c(=O)c2c1,-71*
Cc1csc(NC(=O)c2nn(C)c(C)c2[N+](=O)[O-])n1,-123*
Cc1ccc(-c2nn(-c3ccccc3)cc2C=O)o1,-88*
Cc1ccc(-c2cc(C(=O)NCc3cnn(C)c3C)c3cc(Br)ccc3n2)cc1,-64*
O=C(NNC(=O)c1ccccc1O)c1cccc(Br)c1,-133*
CCOC(=O)c1ccc2[nH]c3c(c2c1)CCCC3,-124*
O=C(CN1CC(=O)Nc2ccccc21)Nc1ccc(F)c(F)c1,-94*
CC(=O)N1CCN(c2ccc(NC(=O)c3ccc(C(C)(C)C)cc3)cc2)CC1,-96*
O=C(Nc1ccc2c(c1)CCC2)Nc1ccc(F)cc1F,-129*
SMILES,aSyn 5UTR act
Cc1ccc(OC(=O)NC2CCS(=O)(=O)C2)cc1C (configuration not stated),-122*
CN(C)Cc1c(C(=O)N/N=C/c2ccc(OCc3c(F)cccc3Cl)cc2)nnn1-c1nonc1N,-76*
Cc1ccc(-c2csc(NC(=O)C[n+]3cc(-c4ccccc4)n4c3CCC4)n2)cc1,-117*
CCOC(=O)Cc1csc(NC(=O)c2cccs2)n1,-176*
Cc1ccc(/C=C/C(=O)Nc2ccccc2C(N)=O)cc1,-86*
Cc1cc(C(=O)Nc2sc(C)c(C)c2C#N)no1,-170*
COc1ccc(-n2cc(-c3ccc(Br)cc3)[nH]c2=S)cc1,-138*
C=CCNc1nc(-c2ccc([N+](=O)[O-])cc2)cs1,-182*
COc1ccc(C(=O)Nc2nc(-c3cccs3)c(NC(C)=O)s2)cc1,-83*
Cc1nnsc1C(=O)NNc1ccc(C(C)C)cc1,-99*
CC(=O)Oc1ccc2cc(-c3nc4ccccc4n3C)c(=O)oc2c1,-226*
N/C(=N\OC(=O)CC1CCCCC1)c1ccc(Br)cc1,-83*
